Records with an inconclusive call do not appear. Where a call stands in place of a potency, no number is given. Values without a mark were called inactive. Active and inactive are the calls of the source. Calls follow the shape of the dose curve; as a rule, active = well fitted inhibition curve with a large enough effect in the signal ratio in the repeat runs (not every such curve was filed as active); inconclusive = weak or mixed curves; inactive = flat fitted curve, though single readings scatter; the % refers to the signal ratio.

Sequence of Progesterone receptor (Homo sapiens) (P06401 whole entry, looked up): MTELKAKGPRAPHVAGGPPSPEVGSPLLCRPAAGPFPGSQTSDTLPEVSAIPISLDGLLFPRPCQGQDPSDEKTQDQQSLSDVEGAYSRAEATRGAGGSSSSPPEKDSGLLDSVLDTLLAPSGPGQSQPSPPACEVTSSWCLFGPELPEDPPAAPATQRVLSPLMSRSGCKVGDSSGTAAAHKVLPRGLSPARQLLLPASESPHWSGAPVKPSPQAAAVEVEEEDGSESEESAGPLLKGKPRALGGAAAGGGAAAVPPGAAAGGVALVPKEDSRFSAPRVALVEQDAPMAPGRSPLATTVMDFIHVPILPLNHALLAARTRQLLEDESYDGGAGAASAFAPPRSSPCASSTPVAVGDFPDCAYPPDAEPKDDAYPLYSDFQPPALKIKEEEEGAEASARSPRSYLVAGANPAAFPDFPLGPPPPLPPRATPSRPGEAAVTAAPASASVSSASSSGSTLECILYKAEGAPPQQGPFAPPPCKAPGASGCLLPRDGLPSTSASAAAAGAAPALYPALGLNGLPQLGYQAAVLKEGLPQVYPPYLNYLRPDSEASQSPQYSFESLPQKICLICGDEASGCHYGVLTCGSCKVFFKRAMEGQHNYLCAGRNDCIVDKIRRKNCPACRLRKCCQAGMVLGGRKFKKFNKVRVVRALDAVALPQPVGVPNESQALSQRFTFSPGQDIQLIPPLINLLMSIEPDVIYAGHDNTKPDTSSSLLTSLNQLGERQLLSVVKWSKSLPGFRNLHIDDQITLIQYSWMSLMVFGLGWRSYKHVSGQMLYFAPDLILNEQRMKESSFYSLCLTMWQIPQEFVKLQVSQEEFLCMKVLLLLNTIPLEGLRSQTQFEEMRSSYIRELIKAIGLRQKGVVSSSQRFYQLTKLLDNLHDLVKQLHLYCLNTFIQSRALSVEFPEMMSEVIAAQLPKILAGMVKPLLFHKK

The target in this assay is Progesterone receptor (Homo sapiens) (UniProt P06401). Put plainly: qHTS assay to identify small molecule antagonists of the progesterone receptor (PR) signaling pathway (AID 1346795). The following applies: PR-UAS-bla HEK293T, beta-lactamase FRET ratio, 16 h; series mostly up to 92.4 µM. From the text:
National Center for Advancing Translational Sciences [NCATS]
NIH Chemical Genomics Center [NCGC]
U.S. Environmental Protection Agency [EPA]
National Institutes of Environmental Health Sciences [NIEHS]
National Toxicology Program [NTP]
U.S. Food and Drug Administration [FDA]
Progesterone receptor (PR), a nuclear hormone receptor, plays an important role in development, metabolic homeostasis and reproduction. […] Endocrine disrupting chemicals (EDCs) and their interactions with steroid hormone receptors like PR causes disruption of normal endocrine function. To identify the compounds that inhibit PR signaling, a PR-UAS-bla GripTite cell line i.e. PR-UAS-bla HEK293T (Invitrogen, Carlsbad, CA, USA) containing a beta-lactamase reporter gene under the control of an Upstream Activator Sequence (UAS) was used to screen Tox21 10K compound library.
Tox21 Assay Protocol Summary:
PR-UAS-bla HEK293T cells were dispensed at 3,000 cells/4 uL of assay medium containing 2% charcoal stripped FBS per well into black wall/clear-bottom 1536-well plates using a Multidrop Combi (ThermoFisher Scientific, Waltham, MA) dispenser. After the assay plates were incubated at a 37C and 5% CO2 for 6 hr, 23 nL of compounds dissolved in DMSO, positive controls or DMSO only was transferred to the assay plate by a Pintool station (Kalypsys, San Diego, CA), followed by addition of 1 uL (1nM as final concentration) of Promegestone (R5020) in assay medium using a BioRAPTR FRD (Flying Reagent Dispenser, Aurora Discovery, San Diego, CA). The plates were incubated at 37C and 5% CO2 for 16 hr. Then 1 uL of LiveBLAzer B/G FRET substrate was added using a FRD. After the plates were incubated at room temperature for 2 hours, fluorescence intensity was measured by an Envision plate reader (PerkinElmer, Shelton, CT).
A general note: qHTS replaces the single test concentration by a dilution series.
In the case of `O=CCCl`, the Potency entry was “inactive”. On the same count and under the same terms, the result for `NC(=O)CS(=O)C(c1ccccc1)c1ccccc1` (stereo not given) reads “inactive”. As to `O=C(Cl)c1ccccc1`, the Potency entry is “inactive”. In the case of `C(COCC1CO1)OCC1CO1` (stereo not given), the Potency result is “inactive”. The same measure, in the same setting: the value for `O=P(O)(O)CN(CP(=O)(O)O)CP(=O)(O)O` was “inactive”. On the same count and under the same terms, the result for `CN=CNc1ccc(C)cc1C` reads “inactive”. Same read-out and setting: the result for `CCC(C)C(C)(COC(N)=O)COC(N)=O` (stereo not given) reads “inactive”; that for `BrCC1CO1` (stereo not given), “inactive”; that for `CNC(=O)Oc1ccccc1C(C)C`, “inactive”. Turning to `[O-][Br+2]([O-])O`, the Potency entry is “inactive”. The same measure, in the same setting: the value for `O=C(NC(=O)c1c(F)cccc1F)Nc1cc(Cl)c(F)c(Cl)c1F` was “inactive”.

Turning to `C/C=C/CC#N`, the Potency entry is “inactive”. With `O=[N+]([O-])CCO`, the Potency result is “inactive”. Still for that read-out and setting: the result for `CCC1(c2ccccc2)CCC(=O)NC1=O` (stereo not given) reads “inactive”. On the same count and under the same terms, the value for `CCCN1CCC[C@@H]2Cc3nc(N)ncc3C[C@H]21` was “inactive”; that for `CN(C)C(=O)Oc1cc(OC(=O)N(C)C)cc(C(O)CNC(C)(C)C)c1` (stereo not given) was “inactive”.

For `CCCC[N+](=O)[O-]`, the Potency result was “inactive”.

On to `CCCCS(=O)(=O)Cl`, for which the Potency entry was “inactive”. In the case of `COC[C@@H](NC(C)=O)C(=O)NCc1ccccc1`, the Potency result is “inactive”. Same read-out and setting: the result for `Nc1c(Cl)c(F)nc(OCC(=O)O)c1Cl` reads “inactive”; that for `Cc1ccc(Cl)c(O)c1`, “inactive”; that for `CCCCCCCC(=O)Cl`, “inactive”. With `Oc1ccc2c3c1O[C@H]1[C@@H](O)C=C[C@H]4[C@@H](C2)NCC[C@@]341`, the Potency result was “inactive”. Still for that read-out and setting: the result for `O=C1CC(=O)NC(=O)N1` reads “inactive”. Regarding `COc1cc(CCN)cc(OC)c1OC`, the Potency entry is “inactive”.

On to `CON(C)C(=O)Nc1ccc(Br)cc1`, for which the Potency result is “inactive”. `CN1C(=O)COc2c(C(=O)NC3CN4CCC3CC4)cc(Cl)cc21` (stereo not given): the Potency result is “inactive”. The same measure, in the same setting: the result for `Cc1ccc(S(=O)(=O)N[C@@H](CCCCN)C(=O)CCl)cc1` reads “inactive”; that for `COc1ccccc1OC`, “inactive”. For `CCCCCCC(=O)CCCCCC/C=C/C[C@@H](O)[C@H](O)[C@@](N)(CO)C(=O)O`, the activity change, negative = inhibition is 0.638% [at 18.9 µM]. With `N#CC(Br)(Br)C(N)=O`, the Potency entry is “inactive”. On the same count and under the same terms, the value for `CCOP(=O)(CN(CCO)CCO)OCC` was “inactive”. For `CC(Cl)(Cl)Cl`, the Potency entry was “inactive”. On the same count and under the same terms, the value for `CC1N=C(N)OC1c1ccccc1` (stereo not given) was “inactive”. As to `O=C(Cl)C(Cl)(Cl)Cl`, the Potency result is “inactive”.

For the compound `CCC(=O)OC1(c2ccccc2)CCN(C)CC1`, the Potency result is “inactive”. In the case of `ClC(Cl)(Cl)Cl`, the Potency result is “inactive”. Take `NNC(N)=O`: the Potency result was “inactive”.

As to `CCC(C)(C#N)N=NC(C)(C#N)CC` (stereo not given), the Potency entry is “inactive”.

Turning to `CC(C)[N+](C)(CCC(C(N)=O)(c1ccccc1)c1ccccc1)C(C)C`, the Potency result was “inactive”.

Source of the values: PubChem BioAssay (Tox21).
